About 83,000 compounds went through this panel and 20% of them were active in at least one assay; those are over-represented in the sample as a whole.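 48-hour exposure, single concentration, 96-well plates; percent growth endpoint where 0 means no net growth. Active: below 10.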 Unmarked numbers belong to inactive results. The source made the active and inactive calls.
Key:
Experiment in all cases: NCI-60 one-dose screen, 48 h (100 = growth as untreated, 0 = no growth, -100 = all killed)
Conditions in all cases: 10 µM unless noted
DU-145 prostate = test system: DU-145 prostate
K-562 leukemia = test system: K-562 leukemia
MALME-3M melanoma = test system: MALME-3M melanoma
MDA-MB-231 breast = test system: MDA-MB-231 breast
RXF 393 renal = test system: RXF 393 renal
SF-268 CNS = test system: SF-268 CNS
SF-295 CNS = test system: SF-295 CNS
UACC-257 melanoma = test system: UACC-257 melanoma
M14 melanoma = test system: M14 melanoma
HCT-15 colon = test system: HCT-15 colon
HT29 colon = test system: HT29 colon
SNB-75 CNS = test system: SNB-75 CNS
SNB-19 CNS = test system: SNB-19 CNS
U251 CNS = test system: U251 CNS
PC-3 prostate = test system: PC-3 prostate
SK-MEL-5 melanoma = test system: SK-MEL-5 melanoma
UACC-62 melanoma = test system: UACC-62 melanoma
LOX IMVI melanoma = test system: LOX IMVI melanoma
SK-MEL-28 melanoma = test system: SK-MEL-28 melanoma
SF-539 CNS = test system: SF-539 CNS

SMILES	growth (DU-145 prostate)	growth (K-562 leukemia)	growth (MALME-3M melanoma)	growth (MDA-MB-231 breast)	growth (RXF 393 renal)	growth (SF-268 CNS)	growth (SF-295 CNS)	growth (UACC-257 melanoma)	growth (M14 melanoma) [%]	growth (HCT-15 colon)	growth (HT29 colon)	growth (SNB-75 CNS)	growth (SNB-19 CNS) [%]	growth (U251 CNS)	growth (PC-3 prostate)	growth (SK-MEL-5 melanoma)	growth (UACC-62 melanoma)	growth (LOX IMVI melanoma)	growth (SK-MEL-28 melanoma)	growth (SF-539 CNS)
CS(=O)(=O)c1c(Nc2ccccc2)n[nH]c1N	115%	93.2%	124%	103%	114%	111%	126%	105%	113	101%	97.3%	114%	91.1	105%	82.5%	101%	92.4%	89.8%	106%	–
O=c1c2c3c(sc2n2c(CCl)nnc2n1Cc1ccccc1)CCCC3	-11.9% (active)	-65.2% (active)	-71.4% (active)	-60.2% (active)	-39.1% (active)	-59.2% (active)	126%	-53.6% (active)	–	-89.4% (active)	-100% (active)	-61.3% (active)	–	-99.2% (active)	-100% (active)	-96.1% (active)	-72.8% (active)	-100% (active)	-100% (active)	-85.5% (active)
CCN(CC)CC(O)c1cc(-c2ccc(Cl)cc2)nc2c(C)c(Cl)ccc12 (stereo not given)	-71.1% (active)	-75.3% (active)	-64% (active)	-82.2% (active)	-86.4% (active)	-29.5% (active)	-76.8% (active)	-80.8% (active)	–	-86.9% (active)	-100% (active)	-39.7% (active)	–	-93.5% (active)	-68.4% (active)	-96.6% (active)	-92.3% (active)	-94.7% (active)	-85.5% (active)	-98.6% (active)
Cc1cc2cc3cc(C)c(N(C)C)cc3nc2cc1N(C)C	25.4%	41.5%	28.4%	63.2%	24%	13.9%	19.4%	–	37.4	71.6%	15.9%	26.6%	–	15.4%	4.41% (active)	–	58.5%	24%	40.6%	8.78% (active)
O=C1C=CC(=O)N1c1ccc(Cc2ccc(N3C(=O)C=CC3=O)cc2)cc1	111%	66.4%	88.2%	90.3%	106%	118%	121%	–	96.8	91.1%	133%	164%	–	96.8%	91.2%	96.3%	83.7%	96.1%	120%	93.4%
Nc1cccc(NC(=O)C(=O)Nc2cccc(N)c2)c1	107%	95.3%	141%	104%	87.5%	101%	98.1%	–	87.4	94.5%	115%	94%	–	95.8%	99.8%	117%	90.6%	90%	103%	111%
CC(C)Oc1nc2c(c(=O)n(C)c(=O)n2C)n1C	105%	95%	107%	103%	116%	100%	101%	88%	107	106%	96.6%	88%	96.4	99.7%	90.7%	104%	96.5%	98.9%	105%	–
C/C(Cc1ccc(Cl)cc1)=C(\c1ccc(OCCN2CCCCCC2)cc1)c1ccc(OC(=O)Cc2ccccc2)cc1	75.9%	1.27% (active)	69.5%	82.4%	53.6%	60.2%	90.4%	89.3%	–	32.6%	9.8% (active)	–	74.4	42.5%	54.2%	–	75.1%	78.3%	71.3%	81.5%
O=C(O)c1ccccc1Nc1cccc(S(F)(F)(F)(F)F)c1	107%	107%	101%	110%	116%	94.2%	99.4%	102%	102	94.7%	84.2%	91.3%	98.7	85.7%	95.9%	95.6%	93.7%	92.4%	108%	–
CC1CN(C(C)C)C(=S)N(c2ccccc2)C1=O (stereo not given)	103%	95.9%	82%	90.4%	102%	98.8%	108%	–	–	104%	104%	119%	–	99.9%	105%	98.1%	94.4%	93.4%	122%	96.4%
O=C(/C=C\c1cccc([N+](=O)[O-])c1)c1ccccc1	59%	180%	36.6%	104%	14.9%	25.8%	89.9%	–	26.8	21%	4.18% (active)	77.6%	–	31.1%	40.7%	76.3%	71.9%	3.66% (active)	5.24% (active)	85.4%
Clc1nc(Cl)c2c3c(sc2n1)CCCC3	-55.3% (active)	-33.2% (active)	45%	62.4%	-19.4% (active)	26.1%	104%	81.2%	–	26.7%	11.3%	89%	–	49.7%	63.8%	–	92.9%	13.4%	55.1%	105%
Cc1cc(=O)oc2cc(Oc3nc(-c4ccc(Cl)cc4)cn4c(-c5ccc(Cl)cc5)cnc34)ccc12	69.6%	85.1%	43.6%	73.3%	70.5%	95.9%	120%	88.3%	–	63.8%	47.7%	91.6%	–	88.1%	87.9%	84.4%	99.3%	84.4%	38.3%	91.8%
Cc1cc(N/N=C/c2nc(-c3ccc(Cl)cc3)oc2C)c2cc(Br)ccc2n1	31.9%	0% (active)	7.27% (active)	70.4%	98.6%	68.5%	105%	101%	–	-20.3% (active)	-45.8% (active)	–	41.6	-33.3% (active)	80.2%	91.9%	58.2%	-43.4% (active)	17.5%	87.3%
CCC(=O)OCc1cccc(OC)c1	111%	62.4%	116%	97.4%	103%	107%	104%	–	96.3	92.2%	90%	59.7%	–	93.2%	86.5%	104%	95.8%	92.1%	107%	98%
COc1cc(/C=N\NC(=O)CN2CCN(c3cc4c(cc3F)c(=O)c(C(=O)N/N=C/c3ccc(O)c(OC)c3)cn4C3CC3)CC2)ccc1O	66.3%	40.5%	62.4%	59.5%	86.9%	59.4%	90.5%	41%	–	97.2%	14.1%	–	55.5	55.3%	69.7%	56.8%	52.9%	8.64% (active)	79.8%	86.9%
Cc1ccc(N)cc1F	109%	99.1%	93.5%	82%	104%	98.6%	110%	–	88.2	91.7%	110%	101%	–	95.8%	108%	104%	96%	87.8%	117%	100%
